# Bioassay records from PubChem.
# HCMV antiviral: blocks human cytomegalovirus replication | HFF cells, HCMV-luciferase reporter, 72 h; stronger effect = lower value | activity change, negative = inhibition, % at 57.5 µM | actives 4.5% (n = 410,000) | AID 1259415; in the data active means activity change below about -60%; inconclusive means no clear call, values can overlap the other calls; inactive means above about -39%; further: on the % scale 0 is the no-effect control and ±100 the full control effect
#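 Two compound doses tested in HFFs infected with HCMV-luciferase, MOI 1 PFU/cell, 72 h at 37C. Lysate luminescence read with OneGlo; data normalized against buffer-only and 10uM Salinomycin inhibitor controls.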
# Marburg entry inh: Marburg virus entry inhibition; Marburg virus pseudotyped entry inhibition, cell reporter; Potency, µM (top dose mostly 37.8 µM), inactives show at the top dose activity change, negative = inhibition, hits mostly inhibitors; actives 1.8% (n = 300,000); calls by dose curve; tested in HEK293 cells; further: potency means the concentration at half of the fitted maximal effect; on the % scale 0 is the no-effect control and ±100 the full control effect
# FMDV antiviral: foot and mouth disease virus antiviral activity | FMDV antiviral cell-based qHTS | Potency, µM (doses to about 57.9 µM), for inactives: at the top dose activity change, negative = inhibition, most hits filed as inhibitors | actives 1.2% (n = 410,000) | AID 1159524; calls by dose curve; tested in HEK293T cells; further: read-out not given here; potency means the concentration at half of the fitted maximal effect; on the % scale 0 is the no-effect control and ±100 the full control effect; nearly all actives have a fitted effect of over 45% in size
# SARS PLP yeast: SARS-CoV PLP inhibition in yeast; AID 485353; S. cerevisiae expressing SARS-CoV PLpro, growth rescue; Potency, µM (doses to about 32.9 µM), for the others: top-dose activity, positive = growth rescue, usual class: activators; actives 0.19% (n = 330,000); calls by dose curve; further: potency means the concentration at half of the fitted maximal effect; 0% is about no effect; nearly all actives have a fitted effect of over 55% in size
# LASV entry inh: inhibitors of Lassa virus binding or cell entry. Potency, µM (top dose mostly 37.9 µM), inactives show at the highest dose activity change, negative = inhibition, usual class: inhibitors. AID 540256. Lassa virus pseudotype entry inhibition, cell reporter. actives 1.2% (n = 300,000); calls by dose curve; tested in HEK293 cells; further: potency means the concentration at half of the fitted maximal effect; on the % scale 0 is the no-effect control and ±100 the full control effect; nearly all actives have a fitted effect of over 50% in size
# HCV inhibitor: HCV inhibition. Potency, µM (top dose mostly 41.8 µM), inactives show at the highest dose activity change, negative = inhibition, hits mostly inhibitors. actives 3.4% (n = 340,000). Huh7.5.1 HCVcc-Cre infection, luciferase reporter, 44 h. AID 651820; active means well fitted inhibition curve with a large enough effect; inconclusive means small, poorly fitted or top-dose-only effect, or another doubt; inactive means no such curve, though single readings can be large or run the other way; further: potency means the concentration at half of the fitted maximal effect; on the % scale 0 is the no-effect control and ±100 the full control effect
#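 Whole-lifecycle infectious HCVcc-Cre system; cells 1,000/well, compound then virus (~0.5 moi) added 4 h after plating, 44 h culture. Luciferase read 15 sec following 15 min substrate incubation, room temp.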
# * hit, by the source's call; ? = inconclusive; / = not tested or not shown; [ ] = another dose, or the depositor's remark. Rows were chosen to be rich in hits. Some 8% of all compounds tested hit in one or more screens of this group.
SMILES,HCMV antiviral,Marburg entry inh,FMDV antiviral,SARS PLP yeast,LASV entry inh,HCV inhibitor
O=C(CCN1C(=O)/C(=C/c2ccccc2)SC1=S)Nc1ccccn1,-12,/,-16%,5%,/,-7%
O=C(CCS(=O)(=O)c1ccc(Cl)cc1)Nc1ccccc1Br,-98*,-5%[46.1 µM],-4%,-1%,17%,3%
Cc1ccc(SCC(=O)Nc2cc([N+](=O)[O-])ccc2O)cc1,9,?,26%,-1%,?,0%
Cc1ccccc1-c1cc2nc(NCc3cccnc3)n(C)c(=O)c2s1,34,/,0%,/,/,/
Cc1ccc(C(=O)N2CC(C)SC2=Nc2cccc(S(=O)(=O)N(C)C)c2)cc1 (stereo unspecified),-30,-12%,-19%,2%,3.2µM*,-12%
COc1ccccc1-c1ccnc(-n2ncc(C(=O)N3CCN(C(C)C)CC3)c2-c2ccco2)n1,/,/,0%,/,/,/
C=CCOC(=O)C(C(=O)CC)[C@@H](NC(=O)OC)c1ccc(F)cc1 (stereo partly specified),/,-25%[14.2 µM],/,/,/,/
CCOc1ccc(S(=O)(=O)N2CCN(CC)CC2)cc1NC(=O)c1ccccc1F,-84*,-18%[46.1 µM],11%,-2%,13%[46.1 µM],-15%
Cc1cc(N)c2ccccc2[n+]1CCCCCCCCCC[n+]1c(C)cc(N)c2ccccc21,/,10µM*,?,/,?,/
Oc1ccccc1CN1CCCN(Cc2ccccc2O)C1,16,1.5µM*,3%,/,7.3µM*,8.9µM*
Cn1cccc1/C=N\NC(=O)c1cncc(Br)c1,?,?,22%,0%,11%,18%
Cc1cccc(NC(=O)CSc2nc(C3CC3)nc3ccccc23)c1,?,-28%[46.1 µM],5%,-1%,-10%[46.1 µM],-18%
COc1ccc(C(=O)N2CCCC2(C#N)c2ccccc2)cc1[N+](=O)[O-] (stereo unspecified),69,/,?,0%,/,14µM*
CCNc1ncc2ncc(=O)n(Cc3cccs3)c2n1,/,/,-12%,/,/,/
COc1ccc(S(=O)(=O)N(CC(=O)NCc2ccncc2)Cc2ccccc2)cc1,5,9%[46.1 µM],-28%,3%,13%,3%
CCOC(=O)c1sc(NC(=O)c2ccncc2)c(C#N)c1C,-68*,?,?,-46%,17%,?
CN1C(=O)C(C2(O)C(=O)N(Cc3ccccc3)c3cc([N+](=O)[O-])ccc32)c2ccccc21 (stereo unspecified),-79*,/,/,/,/,/
COc1ccc(Nc2c(-c3ccc(F)cc3)nc3nc(C)cc(C)n23)cc1,-67*,/,-7%,/,/,/
COc1ccccc1N1CCN(S(=O)(=O)CCNC(=O)Cc2ccc(Cl)cc2)CC1,?,/,?,/,-13%[46.1 µM],/
CC1(c2nnc(-c3ccccc3)o2)CC(c2cccc(Cl)c2)=NO1 (stereo unspecified),-3,/,0%,-6%,/,?
COc1cc(NS(=O)(=O)c2ccc(NC(C)=O)cc2)nc(OC)n1,67,?,-3%,2%,-5%,21%
CCN(CC)S(=O)(=O)c1ccc2c(c1)N(CC(=O)NCCc1ccccc1)C(=O)CO2,20,12%[46.1 µM],-6%,/,12%[46.1 µM],/
COc1ccc(/C=C/c2noc(-c3ccccc3O)n2)cc1,-22,?,0%,6%,11µM*,-4%
O=C(NCCN1CCOCC1)c1cc2ccccc2oc1=O,-20,?,27%,1%,5%,3.2µM*
Cc1cc(C)c(C)c(S(=O)(=O)N2CCN(c3ncnc4ccccc34)CC2)c1C,?,/,16µM*,-8%,/,2.5µM*
SMILES,HCMV antiviral,Marburg entry inh,FMDV antiviral,SARS PLP yeast,LASV entry inh,HCV inhibitor
CC(=O)N(C)c1ccc(N=Nc2ccc3ncccc3c2)cc1,30,?,-15%,/,10µM*,-27%
COc1ccc(C)cc1S(=O)(=O)N(CC(=O)NCc1ccc(Cl)cc1)Cc1ccccc1,1,23µM*,?,-4%,-25%[14.3 µM],/
CC(C)C1N(C(=O)N(C)C)CCN1S(=O)(=O)c1ccccc1 (stereo unspecified),13,2%[46.1 µM],7%,1%,0%,-6%
O=C(Nc1ccc(F)cc1)c1nc[nH]c1C(=O)Nc1ccc([N+](=O)[O-])cc1,-61*,?,-21%,0%,3%[46.1 µM],6%
CCCc1c(C(=O)Nc2ccc(C(F)(F)F)cc2)cnn1-c1ccccc1,-16,/,?,-2%,/,?
CCN(CC)c1ccc(NC(=O)CSc2nc(C3CC3)nc3ccccc23)cc1C,?,4.5µM*,-11%,1%,?,?
COc1ccc(S(=O)(=O)N2CCC(Nc3ccccc3Cl)CC2)cc1,-15,?,-8%,1%,-10%,/
CCOC(=O)c1c(C)n(-c2ccccc2)c2ccc(OCCN(C)C)cc12,17,?,31%,5%,?,16µM*
COc1ccc(-c2cn3c(C)c(C(=O)Nc4cccc(C)n4)sc3n2)cc1,?,?,-15%,-8%,?,?
COc1ccc2c(c1)C(=NO)c1cc(OC)ccc1-2,?,-24%,8%,-17%,14%,8.9µM*
Cc1nn(-c2ccccc2)c(C)c1/C=N/NC(=O)c1cc(-c2ccc(Br)s2)[nH]n1,-28,7.3µM*,-16%,4%,6.5µM*,?
CCN(Cc1ccc(OC)c(COC)c1)CC1CCCN(CCc2cccc(F)c2)C1 (stereo unspecified),-31,/,-9%,-4%,/,13µM*
CC(C)C1N(S(=O)(=O)c2ccccc2)CCN1S(=O)(=O)c1ccccc1,-107*,-10%,-10%,?,-1%,6%
COc1cc(C(=S)N2CCOCC2)ccc1OC(=O)/C=C/c1ccco1,8,/,-15%,2%,/,-1%
NN=C1c2ccccc2C(=O)C1C(=O)C(c1ccccc1)c1ccccc1 (stereo unspecified),-18,-6%,-10%,/,-13%,-21%
CCn1c(=O)c2cc(C(=O)NCCCN(C)Cc3ccccc3)sc2c2ccccc21,-70*,?,-28%,/,19%[46.1 µM],/
CCOC(=O)c1ccc(NC[C@@H](O)COc2ccccc2)cc1,/,-2%[46.1 µM],/,/,/,/
CCCCOc1cccc(NC(=O)c2cccc(C(=O)Nc3cccc(OCCCC)c3)c2)c1,-30,/,-15%,/,0%[46.1 µM],/
CCOC(=O)COc1ccc2c(c1)c(C(C)=O)c(C)n2-c1ccccc1,-7,8%,-2%,-1%,?,28%
CCOc1ccccc1Nc1nnc(SCC(=O)Nc2nc(-c3ccc(OC)cc3)cs2)s1,1,17%[46.1 µM],10%,1%,-2%[46.1 µM],-15%
